The target in assay [1] is T1, ETS1 (UniProt P14921).
T1 sequence: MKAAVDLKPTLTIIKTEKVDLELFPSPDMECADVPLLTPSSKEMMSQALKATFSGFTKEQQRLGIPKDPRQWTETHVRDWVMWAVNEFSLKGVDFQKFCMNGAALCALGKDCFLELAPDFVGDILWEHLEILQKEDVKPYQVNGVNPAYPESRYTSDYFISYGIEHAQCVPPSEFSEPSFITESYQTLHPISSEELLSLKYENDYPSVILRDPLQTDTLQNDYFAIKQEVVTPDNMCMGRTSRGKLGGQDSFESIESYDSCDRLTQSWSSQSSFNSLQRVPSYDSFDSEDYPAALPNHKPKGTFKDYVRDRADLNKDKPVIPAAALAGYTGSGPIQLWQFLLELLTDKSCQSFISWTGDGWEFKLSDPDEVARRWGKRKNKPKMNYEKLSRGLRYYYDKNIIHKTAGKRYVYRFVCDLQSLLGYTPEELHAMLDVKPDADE
Nature of the assay: ETS1 binding intensity (PBM fluorescence), ETS1 alone (arbitrary fluorescence units); higher = stronger binding. As to conditions: ETS1 concentration 1 nM; RUNX1 concentration 0 nM.

The target of assay [2] is RUNX1 (UniProt Q01196). Briefly: RUNX1 binding intensity (PBM fluorescence), RUNX1 alone (arbitrary fluorescence units); higher = stronger binding. Conditions: RUNX1 concentration 2 nM; ETS1 concentration 0 nM. Here is the method:
(§1)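 Cooperative gcPBM on 36-bp genomic probes with neighbouring ETS1 and RUNX1 sites. Recombinant human RUNX1 (2 nM) was incubated alone or with ETS1 (25 nM) and detected with anti-RUNX1 antibody plus Alexa488 secondary. Values are medians over 4 replicate spots; the RUNX1+ETS1 data were normalised to the RUNX1-only data. The probes sit in constant array flanks that are not printed.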

For assay [3], the target named is T1, ETS1. Nature of the assay: ETS1 binding intensity (PBM fluorescence) in presence of RUNX1, normalised to ETS1-only experiment (arbitrary fluorescence units); higher = stronger binding. As to conditions: ETS1 concentration 1 nM; RUNX1 concentration 25 nM.
In assay [4] the target is RUNX1 (UniProt Q01196). Nature of the assay: RUNX1 binding intensity (PBM fluorescence) in presence of ETS1, normalised to RUNX1-only experiment (arbitrary fluorescence units); higher = stronger binding. As to conditions: RUNX1 concentration 2 nM; ETS1 concentration 25 nM. The method, then:
as §1

This note sets out measurements from the supplement of paper PMC10681739.
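Wherever RUNX1 binding intensity (PBM fluorescence) in presence of ETS1, normalised to RUNX1-only experiment is given: Full-length recombinant human ETS1 or RUNX1 bound to double-stranded 36-bp genomic probes on microarrays, detected by protein-specific primary antibody and Alexa488 secondary, spot fluorescence as median of four replicate spots.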
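Wherever RUNX1 binding intensity (PBM fluorescence), RUNX1 alone is given: Full-length recombinant human RUNX1 bound to double-stranded 36-bp genomic probes on a high-density microarray, scored as Alexa488 fluorescence per spot via anti-RUNX1 antibody, median of four replicate spots.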

Sequence of RUNX1 (Q01196 whole entry): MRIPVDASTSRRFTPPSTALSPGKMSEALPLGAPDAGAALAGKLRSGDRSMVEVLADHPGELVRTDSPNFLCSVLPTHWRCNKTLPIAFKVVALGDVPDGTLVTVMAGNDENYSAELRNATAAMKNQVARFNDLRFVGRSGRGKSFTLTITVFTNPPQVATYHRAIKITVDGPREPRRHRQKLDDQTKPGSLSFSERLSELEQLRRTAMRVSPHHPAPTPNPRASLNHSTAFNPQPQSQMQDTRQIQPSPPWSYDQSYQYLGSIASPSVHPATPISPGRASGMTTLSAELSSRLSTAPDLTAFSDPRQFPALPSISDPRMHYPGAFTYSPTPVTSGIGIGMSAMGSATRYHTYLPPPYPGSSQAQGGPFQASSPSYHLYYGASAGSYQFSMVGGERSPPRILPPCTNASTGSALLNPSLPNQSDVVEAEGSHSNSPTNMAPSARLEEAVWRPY

With CTACAAACGGCTTCCTCCTGCCTAACCACAACCTCA, the values for the ETS1 binding intensity in assay [1] and in assay [3] were 455 and 1130, respectively. The figures for the RUNX1 binding intensity in assay [2] and in assay [4] were 3280 and 5340, respectively.

On to TGCCTTCTACTCCGGAACTCAGACCGCTGCCTTCTA, for which the ETS1 binding intensity in assay [1] came out at 759; in assay [3], 979. The RUNX1 binding intensity turned out to be 1090 in assay [2] and 946 in assay [4].

With CTGCGTTTCCTCTGAGTTTTGCATGTTGAGGTTGGA, the ETS1 binding intensity in assay [1] worked out at 462; in assay [3] it was 382. The results for the RUNX1 binding intensity in assay [2] and in assay [4] were 877 and 1280, respectively.

For the sequence CCGCTTCCGGGACGCGAATCGCTCTGCGGCTGCGTC, the ETS1 binding intensity in assay [1] was 556; in assay [3], 722. The RUNX1 binding intensity turned out to be 832 in assay [2] and 2080 in assay [4].

On to TGCCGGGCCCCGGATGTCACCGCAGCCGCCATCTTA, for which the ETS1 binding intensity in assay [1] came out at 2460; in assay [3], 6730. Besides, the RUNX1 binding intensity was found to be 968 in assay [2] and 1990 in assay [4].

As to GCGAGACGCGGAAGAGGCTTGCGGTTGACCAAAGAA, the ETS1 binding intensity worked out at 407 in assay [1] and 2010 in assay [3]. The RUNX1 binding intensity worked out at 1830 in assay [2] and 4310 in assay [4].

With TCTGGAGAAGCAGGATGTGGTTTGCAAGAGGCTTGC, the ETS1 binding intensity in assay [1] worked out at 4750; in assay [3], 16700. Moreover, the RUNX1 binding intensity was found to be 774 in assay [2] and 4750 in assay [4].

For the sequence AGAAGCTGCACCCGGAAATGAAACCACCAGGACCTC, the values for the ETS1 binding intensity in assay [1] and in assay [3] were 4630 and 9310, respectively. Further, the values for the RUNX1 binding intensity in assay [2] and in assay [4] were 887 and 1380, respectively.

Regarding CTGAAACAGGAAACAGACAAAGCCACAAGGTTCGCA, the ETS1 binding intensity in assay [1] is 1840; in assay [3] it was 5750. Besides, the RUNX1 binding intensity in assay [2] came out at 746; in assay [4], 1780.

With CAGCGGAAGAAAGACCTGCCACCTCCACCACAAAGA, the values for the ETS1 binding intensity in assay [1] and in assay [3] were 440 and 471, respectively. Besides, the RUNX1 binding intensity came out at 1000 in assay [2] and 925 in assay [4].

With CTGAGCAAAAGGAGGAAGCTGTGGTCTGTGTACCCA, the ETS1 binding intensity in assay [1] was 606; in assay [3], 1800. For the same sequence, the RUNX1 binding intensity worked out at 810 in assay [2] and 945 in assay [4].

As for GCGGCGAACCGGACGCCCCAACCACCCGCCCCCCAC, the ETS1 binding intensity was 1710 in assay [1] and 1470 in assay [3]. In addition, the RUNX1 binding intensity in assay [2] was determined as 987; in assay [4], 1060.

Regarding ACCAGAAGCACTGCAGGATGTGGTATCAAGACGCCT, the ETS1 binding intensity in assay [1] turned out to be 2250; in assay [3], 6680. In addition, the RUNX1 binding intensity was determined as 774 in assay [2] and 1160 in assay [4].

Consider CTCTTCAGCAGGAAATGATGTGGTAAAACAGGGTTA, for which the ETS1 binding intensity is 3000 in assay [1] and 10100 in assay [3]. The RUNX1 binding intensity in assay [2] was 856; in assay [4], 1390.
